Screening data as filed in PubChem BioAssay.
BLM inh-1 = blocks DNA unwinding by human BLM helicase; Potency, µM (highest dose often 56.1 µM), without a hit: top-dose activity change, negative = inhibition, usual class: inhibitors; AID 2528; P54132; 0.2% of 350,000 active; recombinant BLM DNA unwinding, fluorescence dequenching;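 note: plate controls were vehicle for no effect and no enzyme for full effect; nearly all actives have a fitted effect of over 35% in size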
Target sequence (P54132 whole entry, looked up): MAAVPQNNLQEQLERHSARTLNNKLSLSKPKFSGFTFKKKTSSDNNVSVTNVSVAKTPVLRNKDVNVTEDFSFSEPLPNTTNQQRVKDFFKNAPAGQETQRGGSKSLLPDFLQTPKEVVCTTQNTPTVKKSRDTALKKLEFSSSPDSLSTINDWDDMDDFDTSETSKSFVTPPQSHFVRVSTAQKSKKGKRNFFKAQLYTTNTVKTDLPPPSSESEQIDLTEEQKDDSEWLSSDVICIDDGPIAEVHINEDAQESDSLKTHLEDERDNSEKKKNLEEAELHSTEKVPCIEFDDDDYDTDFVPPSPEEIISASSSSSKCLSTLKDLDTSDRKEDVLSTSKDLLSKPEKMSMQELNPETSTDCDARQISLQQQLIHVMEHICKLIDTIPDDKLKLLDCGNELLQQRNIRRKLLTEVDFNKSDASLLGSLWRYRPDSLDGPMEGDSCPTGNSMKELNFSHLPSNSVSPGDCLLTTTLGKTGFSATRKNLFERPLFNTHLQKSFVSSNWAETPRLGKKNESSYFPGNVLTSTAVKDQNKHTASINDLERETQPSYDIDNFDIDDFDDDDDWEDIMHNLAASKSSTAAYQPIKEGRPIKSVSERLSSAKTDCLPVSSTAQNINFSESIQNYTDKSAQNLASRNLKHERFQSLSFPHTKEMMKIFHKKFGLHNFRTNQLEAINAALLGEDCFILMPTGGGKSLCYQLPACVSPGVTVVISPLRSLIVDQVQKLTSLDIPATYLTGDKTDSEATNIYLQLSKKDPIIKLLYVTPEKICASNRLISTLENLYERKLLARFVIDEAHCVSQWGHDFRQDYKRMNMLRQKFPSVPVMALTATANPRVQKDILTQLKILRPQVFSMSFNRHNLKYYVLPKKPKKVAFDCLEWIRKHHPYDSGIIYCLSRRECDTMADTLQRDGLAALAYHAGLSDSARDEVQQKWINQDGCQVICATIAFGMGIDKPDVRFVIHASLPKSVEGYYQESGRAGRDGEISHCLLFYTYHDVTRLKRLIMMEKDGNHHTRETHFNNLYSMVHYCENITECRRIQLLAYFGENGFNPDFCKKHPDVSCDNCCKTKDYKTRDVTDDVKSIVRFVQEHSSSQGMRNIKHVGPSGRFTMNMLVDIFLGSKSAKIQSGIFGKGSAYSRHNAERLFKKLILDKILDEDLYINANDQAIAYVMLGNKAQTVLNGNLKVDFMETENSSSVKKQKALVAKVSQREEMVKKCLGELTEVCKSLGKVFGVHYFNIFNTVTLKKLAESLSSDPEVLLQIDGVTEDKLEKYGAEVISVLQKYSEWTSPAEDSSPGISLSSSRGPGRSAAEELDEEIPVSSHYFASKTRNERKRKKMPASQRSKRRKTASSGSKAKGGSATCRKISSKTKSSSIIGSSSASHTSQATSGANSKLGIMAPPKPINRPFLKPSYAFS
TDP1 block = TDP1 (human) enzyme inhibition; Q9NUW8; recombinant TDP1, AlphaScreen DNA substrate cleavage; Potency, µM (doses to about 130 µM), inactives show at the top dose activity change, negative = inhibition, usual class: inhibitors; 0.28% of 350,000 active; note: % is set by controls: 0 for no effect and ±100 for the full control effect; nearly all actives have a fitted effect of over 40% in size
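Signal: AlphaScreen proximity between streptavidin donor and anti-FITC acceptor beads on intact substrate. Reaction: Tdp1 1 nM, substrate 15 nM final, 5 min RT after 15 min compound preincubation.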
APE1 inh-1 = inhibitors of human APE1 endonuclease | P27695 | recombinant APE1, TAMRA/BHQ-2 abasic DNA cleavage fluorescence | Potency, µM (highest dose often 65.8 µM), for inactives: at the highest dose activity change, negative = inhibition, actives largely listed as inhibitors | 0.35% of 350,000 active;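 note: plate controls were vehicle for no effect and reference inhibitor for full effect; nearly all actives have a fitted effect of over 55% in size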
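Step 1: APE1 (0.75 nM) with compound, 15 min RT. Step 2: add 50 nM fluorophore/quencher THF duplex. Step 3: three fluorescence reads 60 s apart (525/598 nm); read 3 minus read 1 = reaction progress.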
RECQ1 inh-1 = blocks DNA unwinding by human RECQ1. RECQ1 DNA unwinding, red fluorescence kinetic read. Potency, µM (titrated, usually from 57.3 µM), inactives show at the top dose activity, negative = inhibition, actives largely listed as inhibitors. 0.54% of 240,000 active;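 note: plate controls were vehicle for no effect and no enzyme for full effect; nearly all actives have a fitted effect of over 30% in size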
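RECQ1T1 50 nM; forked duplex (20 bp + 30-nt ss tails) 200 nM, ATP 2 mM final; pH 8.0, 2 mM MgCl2, 2.5 ug/ml poly(dI-dC); 15 min compound preincubation; discontinuous kinetic read over 2 h at RT.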
FEN1 inh-1 = inhibitors of human flap endonuclease 1. 0.35% of 390,000 active. Potency, µM (series often up to 114 µM), for the others: top-dose activity change, negative = inhibition, most hits filed as inhibitors. Recombinant FEN1 flap cleavage, fluorescence, 15 min. AID 588795; note: % is set by controls: 0 for no effect and ±100 for the full control effect; nearly all actives have a fitted effect of over 65% in size
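Potency values derive from four-parameter Hill fits of normalized qHTS data. The reaction used 10 nM FEN1 preincubated 15 min at room temperature with compound, then 50 nM DNA substrate, read at 0 and 15 min.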
DNA dye displace = counter-screen for APE1 inhibitors: DNA dye displacement | DNA fluorescent dye displacement counterscreen, fluorescence | Potency, µM (series often up to 28.5 µM), inactives show at the top dose activity change, negative = inhibition, most hits filed as inhibitors | shares compounds with APE1 inh-1 | 7% of 480 active;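 note: loss of thiazole orange fluorescence as the dye is displaced from duplex DNA; 0% = ThO with dsDNA and no compound and -100% = ThO without dsDNA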
Endo IV inh = Endo IV (E. coli) inhibition counter-screen; E. coli Endo IV, fluorogenic AP-site DNA cleavage; shares compounds with APE1 inh-1; 4% of 560 active; Potency, µM (highest dose often 27.1 µM), for the others: at the top dose activity change, negative = inhibition, most hits filed as inhibitors;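 note: plate controls were uninhibited enzyme wells for no effect and no enzyme buffer wells for full effect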
APE1 inh-2 = confirmation of inhibitors of human APE1 endonuclease. shares compounds with APE1 inh-1. purified APE1, fluorogenic abasic-site DNA cleavage. Potency, µM (titrated, usually from 57.1 µM), without a hit: top-dose activity change, negative = inhibition, actives largely listed as inhibitors. 44% of 750 active; note: % is set by controls: 0 for no effect and ±100 for the full control effect; nearly all actives have a fitted effect of over 30% in size
APE1 FP = compounds that displace a DNA probe from human APE1; shares compounds with APE1 inh-1; APE1 binding to TAMRA-labelled double-stranded DNA, fluorescence polarization displacement; Potency, µM (titrated, usually from 28.5 µM), inactives show top-dose activity, negative = inhibition, actives largely listed as inhibitors; 7% of 480 active; AID 2573; note: % is set by controls: 0 for no effect and ±100 for the full control effect
BLM inh-2 = BLM (human) helicase inhibition, confirmation; 40% of 220 active; Potency, µM, inactives show max response, negative = inhibition, hits mostly inhibitors; shares compounds with BLM inh-1; AID 2585; BLM DNA unwinding, fluorescence quenching, biochemical;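 note: strand separation dequenches TAMRA so unwinding raises red fluorescence; series mostly up to about 69 µM; % is set by controls: 0 for no effect and ±100 for the full control effect; nearly all actives have a fitted effect of over 45% in size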
RECQ1 conf = confirmation of human RECQ1 helicase inhibitors; RECQ1 helicase DNA unwinding, fluorescence; 28% of 610 active; shares compounds with RECQ1 inh-1; Potency, µM (top dose mostly 229 µM), for inactives: at the top dose activity change, negative = inhibition, most hits filed as inhibitors; note: % is set by controls: 0 for no effect and ±100 for the full control effect; nearly all actives have a fitted effect of over 45% in size
RECQ1 ADP FP = ADP displacement flagged in RECQ1 inhibitor counter-screen. shares compounds with RECQ1 inh-1. ADP fluorescence polarization displacement counterscreen. Potency, µM (titrated, usually from 228 µM), without a hit: at the top dose activity change, negative = inhibition, hits mostly inhibitors. 27% of 530 active. AID 2711; note: % is set by controls: 0 for no effect and ±100 for the full control effect; nearly all actives have a fitted effect of over 45% in size
RECQ1 inh-2 = blocks human RECQ1 DNA unwinding; 15% of 1,100 active; AID 504841; shares compounds with RECQ1 inh-1; recombinant RECQ1 DNA unwinding, red fluorescence; Potency, µM (top dose mostly 119 µM), for the others: at the highest dose activity, negative = inhibition, actives largely listed as inhibitors; note: % is set by controls: 0 for no effect and ±100 for the full control effect; nearly all actives have a fitted effect of over 50% in size
FEN1 inh-2 = confirmation of human FEN1 inhibitors | shares compounds with FEN1 inh-1 | FEN1 flap cleavage, TAMRA/BHQ2 fluorogenic DNA substrate | Potency, µM, most hits filed as inhibitors | 79% of 880 active; note: nearly all actives have a fitted effect of over 60% in size
The depositor's hits bear a star; i = inactive; ? = inconclusive; · = not tested or not shown; ! = a repeat was not active; [ ] = remark or other dose. Most compounds without a hit are left out; they make up all but 0.92% or so of the library. Calls come from the whole dose curve; as a rule, active = well fitted curve in the direction sought with a large enough effect; inconclusive = small, poorly fitted or top-dose-only effect, or another doubt; inactive = no such curve, though single readings can be large; an effect the other way counts as inactive or inconclusive. Potency is the fitted concentration of half-maximal effect.

SMILES	BLM inh-1	TDP1 block	APE1 inh-1	RECQ1 inh-1	FEN1 inh-1	DNA dye displace	Endo IV inh	APE1 inh-2	APE1 FP	FEN1 inh-2	others
Cc1cc[n+](-c2[nH]c(=O)sc2/C=N/N=C(\[O-])c2ccccc2)cc1	-1%	40µM*	14%	-3%	-32%	·	·	40µM*	·	67*
COc1ccc(-c2csc(NC(=O)c3ccc(S(=O)(=O)N4CCc5ccccc5C4)cc3)n2)c(OC)c1	-4%	3%	17%	i	-3%	·	·	·	·	·	RECQ1 conf=4%;RECQ1 ADP FP=-10%
O=c1ccc2[n+]([O-])c3ccc(O)cc3oc-2c1	·	8%	25µM*	16µM*	40µM*	14%	?	13µM*	0.018µM*	60*
Cc1ccc(NC(=O)CN2C(=O)N/C(=C\c3cccn3-c3cccc(C(=O)O)c3)C2=O)cc1	-10%	2.8µM*	3.5µM*	?	79µM*	-5%	-2%	14µM*	14µM*	76*
NS(=O)(=O)c1ccc(N/N=C/c2ccc(O)c(O)c2O)c([N+](=O)[O-])c1	16µM*	-10%	2µM*	3.2µM*	10µM*	13µM*	23%	5.6µM*	-9%	15*
Cc1nc(S/C(=C\c2ccc(-c3ccc(C(=O)O)c(Cl)c3)o2)C(=O)O)n[nH]1	43%	3.2µM*	22µM*	?	?	·	·	40µM*	·	43*	RECQ1 inh-2=45µM*
COc1cccc(CS(=O)(=O)c2nnnn2CC(C)C)c1	1%	7%	-1%	i	·	·	·	·	·	·
COC(=O)C(C)N1C(=O)S/C(=C\c2ccc(-c3ccc(C(=O)O)cc3C)o2)C1=O (configuration not stated)	-4%	·	-8%	·	?	·	·	·	·	·
O=C1CCCC(O)=C1N=Nc1ccc(C(=O)O)cc1	41%	2.2µM*	8.9µM*	?	45µM*	?	66%	10µM*	-10%	?
CC(C)Oc1ccc(CNC(=O)c2cnc3sc(N4CCCCCC4)nn3c2=O)cc1	-2%	6%	·	·	20%	·	·	·	·	·
CCn1c(SCc2nc3sc(C(=O)O)c(C)c3c(=O)[nH]2)nc2ccccc21	67%	8.9µM*	20µM*	?	13µM*	·	·	?	·	21*
NC[C@H](O)c1ccc(O)c(O)c1	3.5µM*	2.2µM*!	0.89µM*!	1.4µM*	-12%	-6%[57.1 µM]	10%[57.1 µM]	0.79µM*	?	34*	RECQ1 conf=25µM*!;RECQ1 ADP FP=10µM*!
COc1ccc2c(c1)c(=O)oc1cc(OCC(=O)N3CCc4ccccc4C3)ccc12	-19%	13µM*	10µM*	14µM*	-9%	-3%	?	4µM*	-29%	·	RECQ1 conf=-7%[114 µM];RECQ1 ADP FP=0%[91.9 µM];RECQ1 inh-2=?
CCC1=NNc2cccc3c(OC)ccc1c23	?	·	?	-17%	·	?	8%	-6%[24.4 µM]	1%	·
CCOc1ccc(Nc2nc(-c3cccc(Cl)c3)c3c(n2)-c2ccccc2OC3)cc1	?	-9%	·	·	?	·	·	·	·	·
CCOC(=O)OCC1OC(c2ccccc2)C=CC1Oc1cccc(N(C)C)c1 (configuration not stated)	-2%[12.4 µM]	11%[21 µM]	-11%[12.4 µM]	4%[11.5 µM]	·	·	·	·	·	·
CC(C)S(=O)(=O)C1=NSC2=NC(=O)/C(=C\c3ccc(-c4ccccc4)o3)C(=N)N21	-16%	6%	2%	0%	?	·	·	·	·	·
COCCN1C(=S)N[C@@H](c2ccccc2)C(C(=O)OC)=C1C	1%	·	17%	·	·	·	·	·	·	·
CN(C)c1ccc(Nc2ncnc3c2c(-c2ccccc2)cn3-c2cccc(Cl)c2)cc1	-7%	13%	·	·	2%	·	·	·	·	·
O=c1c2cc(O)c(O)cc2oc2cc(O)c(C3OC(CO)C(O)C(O)C3O)c(O)c12 (configuration not stated)	4%	13%	2.4µM*	-26%	-17%	38%[57.1 µM]	70%[57.1 µM]	7.1µM*	6%[57.1 µM]	?
O=C(COc1ccccc1C(=O)N/N=C\c1ccc(O)c(O)c1)N/N=C/c1ccc(O)c(O)c1	2µM*	-7%	2.8µM*	1µM*	1.6µM*	6.3µM*	29%	2µM*	?	17*	RECQ1 conf=2.2µM*;RECQ1 ADP FP=-14%[91.9 µM]
COc1ccc2[nH]cc(CCNc3ncncc3-c3cccc(C#N)c3)c2c1	3%	·	12%	i	·	·	·	·	·	·
Cc1ccc(-c2cc(-c3ccco3)c(C#N)c(=O)[nH]2)cc1	25µM*	·	35µM*	?	?	4%	-1%	?	?	67*
O=C(O)CSc1cc(C(=O)c2ccccc2O)cn2c(=O)c3c4c(sc3nc12)CCCC4	25µM*	·	?	2%	?	-18%	?	4µM*	?	48*	BLM inh-2=32µM*
CCCCC/C=C\C/C=C\C/C=C\CCCCCCC(=O)NCC(=O)O	-1%	7%	3%	-15%	·	·	·	·	·	·
CC(=O)NN1C(=O)/C(=C/c2ccc(Br)o2)SC1=S	-10%	?	32µM*	?	40µM*	-8%	4%	?	19%	·
